The record followed here is PubChem BioAssay (Tox21).

Results filed as inconclusive are left out. Where a call stands in place of a potency, no number is given. Activity calls are given as the source filed them. The call rests on the fitted dose curve; in most records, active means well fitted inhibition curve with a large enough effect in the repeat runs; inconclusive means weak or mixed curves; inactive means flat fitted curve, though single readings scatter.
Potency means the concentration at half of the fitted maximal effect.

A short description of this experiment: qHTS assay to identify small molecule HDAC inhibitors (AID 1259364). Further: nearly all actives have a fitted effect of over 45% in size. Particulars: HCT-116 HDAC-Glo I/II luminescence, 2 h; series mostly up to 92.4 µM. The text has this: U.S. Tox21 Program National Center for Advancing Translational Sciences [NCATS] NIH Chemical Genomics Center [NCGC] U.S. Environmental Protection Agency [EPA] National Institutes of Environmental Health Sciences [NIEHS] National Toxicology Program [NTP] U.S. Food and Drug Administration [FDA] Tox21 Assay Overview: Histone deacetylases (HDACs) are a group of epigenetic enzymes that regulate gene expression by histone deacetylation. HDACs are capable of introducing epigenetic modifications and such aberrations contribute to the onset and progression of several human diseases, thus making HDACs a popular therapeutic target. For identifying endogenous class I/II HDAC inhibitors a homogenous, luminogenic HDAC I/II cell based assay was used to measure the relative activity of class I and II HDACs from cells. Wild type HCT-116 cells were used to screen Tox21 libraries for identifying class I/II HDAC inhibitors.
Tox21 Assay Protocol Summary: HCT-116 cells were dispensed at 1,500 per well in 5uL of culture medium into white solid bottom 1536-well plates (Greiner Bio-One, Monroe, NC) using a Multidrop Combi (Thermo Scientific, Waltham, MA) dispenser. The assay plates were incubated at 37 C and 5% CO2 for an overnight, and then 23nL of compounds dissolved in DMSO and positive control were transferred using a Pintool station (Wako, San Diego, CA). The assay plates were incubated at 37C and 5% CO2 for 2hr. After compound treatment, 4uL of HDAC-Glo reagent (Promega Corporation, Madison, WI) was added to each well of the assay plates using Flying Reagent Dispenser (FRD, Aurora Discovery, San Diego, CA) and incubated the assay plates at room temperature for 30min. The luminescence signal was quantified using a ViewLux plate reader (Perkin Elmer, Shelton, CT).
With `Cc1ccc2c(Br)cc(Br)c(O)c2n1`, the Potency entry was “inactive”.

Regarding `Nc1nc2ccc([N+](=O)[O-])cc2s1`, the Potency was 17.7 µM (active). Under `CC(=O)[C@H]1[C@H](C#N)C[C@H]2[C@@H]3CC=C4C[C@@H](O)CC[C@]4(C)[C@H]3CC[C@@]21C` stands “inactive”. Then `C=C(C)[C@@H]1CCC2=CCC[C@@H](C)[C@]2(C)C1`, with “inactive”.

`CCCCCCCC/C=C\CCCCCCCCCCCC(=O)O`: the Potency result is “inactive”. As for `O=C(Cn1ccnc1[N+](=O)[O-])NCCO`, the Potency result is “inactive”. For `CC(=O)OCCN(CCOC(C)=O)c1ccc(N=Nc2ccc([N+](=O)[O-])cc2C#N)cc1`, the Potency is 27.3 µM (active). For `CO[C@]1(NC(=O)CSC(F)F)C(=O)N2C(C(=O)O)=C(CSc3nnnn3CCO)CO[C@H]21`, the Potency entry was “inactive”. Under `O=c1cc(-c2ccccc2)oc2ccc3ccccc3c12` stands 0.137 µM (active); under `Cc1cccc(O)c1N`, “inactive”.

Regarding `CCOC(=O)c1ccc(I)cc1`, the Potency entry was “inactive”. Under `CC(C)=CCC/C(C)=C/CC/C(C)=C/C(=O)OCC(=O)[C@@]1(O)CC[C@H]2[C@@H]3CCC4=CC(=O)C=C[C@]4(C)[C@H]3[C@@H](O)C[C@@]21C` stands “inactive”. Under `OC(CCN1CCCC1)(c1ccccc1)C1CCCCC1` (stereo not given) stands “inactive”. Under `Cc1cc(O)ccc1O` stands “inactive”; under `O=c1[nH]ncc2ccccc12`, “inactive”. Consider `COc1cc(N)c(Cl)cc1C(=O)NC1CCN(CCCOc2ccc(F)cc2)CC1OC` (stereo not given), for which the Potency entry is “inactive”. Under `COc1cc(Nc2c(C#N)cnc3cc(OCCCN4CCN(C)CC4)c(OC)cc23)c(Cl)cc1Cl` stands “inactive”; under `CCCCN(CCN(CCCC)C(=O)N1CCOCC1)C(=O)N1CCOCC1`, “inactive”; under `CC1=C(Br)C(=O)C(Br)=C/C1=C(/c1ccccc1S(=O)(=O)O)c1cc(Br)c(O)c(Br)c1C`, 7.39 µM (active). Under `OC1(c2ccccc2)CCNCC1` stands “inactive”; under `CC(C)(O)c1ccc(CNC(=O)c2cccnc2Oc2ccc3nonc3c2)cc1`, “inactive”; under `CCOC(C)=O`, “inactive”. Then `Oc1cccc(O)c1O`, with “inactive”. With `CC(CCC(=O)O)C(=O)O` (stereo not given), the Potency result was “inactive”. Under `C=C(C)C(=O)OCCCCCCCCCCCCC` stands “inactive”; under `OCCOCC#CCOCCO`, “inactive”. As to `O=C1c2ccccc2C(=O)C1(O)O`, the Potency entry was “inactive”. Take `O=C1c2ccccc2C(=O)N1CCc1noc(-c2ccc(CN3CCCCCC3)s2)n1`: the Potency entry is “inactive”. On to `CC(=O)OCC[N+](C)(C)C`, for which the Potency result is “inactive”. As to `C(=C\c1ccccc1)/c1ccccc1`, the Potency was 19.2 µM (active).

On to `CO/N=C(/C(=O)N[C@@H]1C(=O)N2C(C(=O)O)=C(COC(N)=O)CS[C@H]12)c1ccco1`, for which the Potency entry is “inactive”. Under `CC(=O)c1cc2ccccc2s1` stands “inactive”. Under `O=C(CCCN1CC=C(n2c(=O)[nH]c3ccccc32)CC1)c1ccc(F)cc1` stands “inactive”; under `C=C1c2cccc(O)c2C(O)=C2C(=O)[C@]3(O)C(O)=C(C(N)=O)C(=O)[C@@H](N(C)C)[C@@H]3[C@@H](O)[C@H]12`, “inactive”; under `O=C1C(=O)c2ccccc2C(O)=C1C1CCC(c2ccc(Cl)cc2)CC1` (stereo not given), “inactive”. With `CCC=CC#N`, the Potency was 21 µM (active). With `Clc1ccc(Nc2nnc(Cc3ccncc3)c3ccccc23)cc1`, the Potency entry was “inactive”. Under `CCCCC(CC)COP(=O)(O)O` (stereo not given) stands “inactive”. As for `CC1=Nc2ccc3ccccc3c2C1(C)C`, the Potency result is “inactive”. Turning to `COC(=O)C1=C(C)NC(C)=C(C(=O)O[C@@H]2CCCN(Cc3ccccc3)C2)[C@@H]1c1cccc([N+](=O)[O-])c1`, the Potency entry was “inactive”.
